From article PMC7862700, “An all-to-all approach to the identification of sequence-specific readers for epigenetic DNA modifications on cytosine”

How the values were obtained:
Assay in all cases: DAPPL (digital affinity profiling via proximity ligation, sequencing); 10 mM Tris-HCl pH 7.5, 50 mM NaCl, 1 mM DTT, 4% glycerol, room temperature, 30 min; GST-TFs on glutathione beads, 16-mer random dsDNA library, 0.1% formaldehyde crosslink after washing; high values mean tight binding
Conditions in all cases: protein: recombinant; tags: N-terminal GST; dsDNA, one strand shown
ETV2 = target: T1, ETV2 (Homo sapiens, UniProt O00321 1-342)
T1 sequence: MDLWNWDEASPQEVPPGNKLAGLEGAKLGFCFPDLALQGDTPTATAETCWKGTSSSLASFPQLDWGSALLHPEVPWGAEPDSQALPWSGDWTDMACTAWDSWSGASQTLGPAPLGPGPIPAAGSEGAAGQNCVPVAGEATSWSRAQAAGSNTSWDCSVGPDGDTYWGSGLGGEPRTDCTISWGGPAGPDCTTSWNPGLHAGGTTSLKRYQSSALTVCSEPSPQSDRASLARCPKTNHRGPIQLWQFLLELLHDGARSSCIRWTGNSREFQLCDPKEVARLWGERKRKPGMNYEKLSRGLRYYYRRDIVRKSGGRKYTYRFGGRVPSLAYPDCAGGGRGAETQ
Method in brief: (§1)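 Yeast served to express human transcription factors as GST fusions, which were then captured on glutathione beads and labelled with DNA barcodes. Pooled with a tag-only sample, they were incubated with 200 nmole of a 16-mer random double-stranded DNA library for 30 min at room temperature in Tris/NaCl/DTT/glycerol buffer, washed, crosslinked with 0.1% formaldehyde, ligated by proximity, amplified by PCR and sequenced. Dividing each hexamer's read frequency for a factor by its frequency for the tag-only sample gives the binding signal.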

ELF3 = target: T2, ELF3 (Homo sapiens, UniProt P78545 1-371)
T2 sequence: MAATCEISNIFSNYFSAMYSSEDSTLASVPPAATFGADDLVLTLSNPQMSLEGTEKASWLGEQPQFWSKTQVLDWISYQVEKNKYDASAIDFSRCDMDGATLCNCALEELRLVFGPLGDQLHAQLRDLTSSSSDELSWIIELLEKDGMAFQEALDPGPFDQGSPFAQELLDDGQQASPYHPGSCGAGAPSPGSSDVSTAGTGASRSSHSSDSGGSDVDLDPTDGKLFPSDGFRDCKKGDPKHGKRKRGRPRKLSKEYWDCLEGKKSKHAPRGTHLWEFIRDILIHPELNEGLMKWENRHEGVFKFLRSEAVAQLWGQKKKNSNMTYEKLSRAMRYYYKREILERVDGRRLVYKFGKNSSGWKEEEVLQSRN
Method in brief: as §1

ETV1 = ETV1 (Homo sapiens, UniProt P50549 1-477)
Method in brief: as §1

ERF = target: T3, ERF (Homo sapiens, UniProt P50548 1-548)
T3 sequence: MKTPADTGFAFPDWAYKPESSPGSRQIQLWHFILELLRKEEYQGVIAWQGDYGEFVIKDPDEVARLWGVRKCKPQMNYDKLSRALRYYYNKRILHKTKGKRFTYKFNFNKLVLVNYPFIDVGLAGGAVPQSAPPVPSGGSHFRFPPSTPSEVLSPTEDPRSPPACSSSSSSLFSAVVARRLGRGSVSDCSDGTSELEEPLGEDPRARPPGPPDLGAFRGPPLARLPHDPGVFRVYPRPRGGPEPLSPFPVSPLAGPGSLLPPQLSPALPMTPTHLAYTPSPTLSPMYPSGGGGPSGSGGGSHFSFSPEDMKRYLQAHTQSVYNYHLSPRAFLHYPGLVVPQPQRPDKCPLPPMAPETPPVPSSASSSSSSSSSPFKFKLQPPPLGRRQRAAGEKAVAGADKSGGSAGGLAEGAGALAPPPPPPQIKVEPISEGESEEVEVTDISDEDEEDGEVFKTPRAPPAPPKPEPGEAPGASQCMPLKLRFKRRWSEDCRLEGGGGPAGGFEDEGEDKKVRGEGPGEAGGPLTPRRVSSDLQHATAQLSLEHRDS
Method in brief: as §1

ETV3L = target: T4, ETV3L (Homo sapiens, UniProt Q6ZN32 1-361)
T4 sequence: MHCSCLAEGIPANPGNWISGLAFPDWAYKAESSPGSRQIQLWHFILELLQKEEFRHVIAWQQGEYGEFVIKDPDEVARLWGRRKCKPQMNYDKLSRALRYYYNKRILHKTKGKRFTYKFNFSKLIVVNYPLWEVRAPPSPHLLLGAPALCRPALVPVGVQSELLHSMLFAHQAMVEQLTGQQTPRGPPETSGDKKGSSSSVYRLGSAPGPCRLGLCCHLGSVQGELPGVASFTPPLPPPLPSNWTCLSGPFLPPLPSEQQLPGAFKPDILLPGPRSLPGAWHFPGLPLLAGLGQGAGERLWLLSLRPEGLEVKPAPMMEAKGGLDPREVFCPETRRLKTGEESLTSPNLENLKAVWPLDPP
Method in brief: as §1

ETS2 = target: T5, ETS2 (Homo sapiens, UniProt P15036 1-469)
T5 sequence: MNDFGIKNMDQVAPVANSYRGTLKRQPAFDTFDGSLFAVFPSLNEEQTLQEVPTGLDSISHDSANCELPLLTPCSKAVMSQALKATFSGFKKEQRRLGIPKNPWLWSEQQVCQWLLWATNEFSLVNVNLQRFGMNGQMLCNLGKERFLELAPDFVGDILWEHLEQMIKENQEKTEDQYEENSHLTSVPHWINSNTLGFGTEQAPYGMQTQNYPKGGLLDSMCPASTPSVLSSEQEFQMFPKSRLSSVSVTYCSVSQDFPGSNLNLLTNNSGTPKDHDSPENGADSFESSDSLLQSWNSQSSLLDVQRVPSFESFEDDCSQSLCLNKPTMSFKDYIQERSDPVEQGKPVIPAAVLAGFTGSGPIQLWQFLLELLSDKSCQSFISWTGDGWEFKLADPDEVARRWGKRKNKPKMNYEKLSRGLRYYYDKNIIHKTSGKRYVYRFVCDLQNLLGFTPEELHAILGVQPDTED
Method in brief: as §1

SPDEF = target: T6, SPDEF (Homo sapiens, UniProt O95238 1-335)
T6 sequence: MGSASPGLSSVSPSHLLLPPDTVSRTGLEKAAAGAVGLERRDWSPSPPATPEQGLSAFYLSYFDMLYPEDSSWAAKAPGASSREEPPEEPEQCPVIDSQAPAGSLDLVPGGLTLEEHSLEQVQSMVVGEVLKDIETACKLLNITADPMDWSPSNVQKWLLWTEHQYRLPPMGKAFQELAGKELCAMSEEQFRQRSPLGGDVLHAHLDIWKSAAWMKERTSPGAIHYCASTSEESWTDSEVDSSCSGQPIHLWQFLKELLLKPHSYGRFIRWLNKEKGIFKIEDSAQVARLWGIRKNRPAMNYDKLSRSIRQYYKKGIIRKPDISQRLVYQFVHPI
Method in brief: as §1

ETV7 = target: T7, ETV7 (Homo sapiens, UniProt Q9Y603 1-341)
T7 sequence: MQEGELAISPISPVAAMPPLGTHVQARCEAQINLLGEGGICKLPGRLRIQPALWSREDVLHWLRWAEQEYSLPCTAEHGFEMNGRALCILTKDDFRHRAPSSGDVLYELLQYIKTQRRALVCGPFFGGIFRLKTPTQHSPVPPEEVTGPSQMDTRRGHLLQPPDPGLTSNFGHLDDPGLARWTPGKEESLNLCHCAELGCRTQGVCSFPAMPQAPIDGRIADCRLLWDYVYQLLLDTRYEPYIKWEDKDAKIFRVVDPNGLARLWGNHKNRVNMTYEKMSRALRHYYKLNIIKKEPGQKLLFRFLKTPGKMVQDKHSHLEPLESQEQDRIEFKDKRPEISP
Method in brief: as §1

ETV3 = target: T8, ETV3 (Homo sapiens, UniProt P41162-2 1-143)
T8 sequence: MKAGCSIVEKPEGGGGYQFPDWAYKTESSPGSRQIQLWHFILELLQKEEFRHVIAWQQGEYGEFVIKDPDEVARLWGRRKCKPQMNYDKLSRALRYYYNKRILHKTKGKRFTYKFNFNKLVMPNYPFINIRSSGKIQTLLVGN
Method in brief: as §1

ETV6 = ETV6 (Homo sapiens, UniProt P41212 1-452)
Method in brief: as §1

Sequence of ETV6 (P41212 whole entry): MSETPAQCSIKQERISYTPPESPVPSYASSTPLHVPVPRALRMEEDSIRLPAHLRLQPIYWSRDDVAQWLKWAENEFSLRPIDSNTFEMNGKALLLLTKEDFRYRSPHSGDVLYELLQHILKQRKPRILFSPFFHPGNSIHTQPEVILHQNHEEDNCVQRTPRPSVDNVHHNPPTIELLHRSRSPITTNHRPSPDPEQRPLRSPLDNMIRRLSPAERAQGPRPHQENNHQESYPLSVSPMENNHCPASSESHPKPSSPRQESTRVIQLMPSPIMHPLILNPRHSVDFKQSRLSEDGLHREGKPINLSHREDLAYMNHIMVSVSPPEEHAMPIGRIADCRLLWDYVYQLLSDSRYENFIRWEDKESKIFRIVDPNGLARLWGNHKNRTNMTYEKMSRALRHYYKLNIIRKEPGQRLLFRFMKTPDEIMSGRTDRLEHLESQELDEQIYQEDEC
Sequence of ETV1 (P50549 whole entry): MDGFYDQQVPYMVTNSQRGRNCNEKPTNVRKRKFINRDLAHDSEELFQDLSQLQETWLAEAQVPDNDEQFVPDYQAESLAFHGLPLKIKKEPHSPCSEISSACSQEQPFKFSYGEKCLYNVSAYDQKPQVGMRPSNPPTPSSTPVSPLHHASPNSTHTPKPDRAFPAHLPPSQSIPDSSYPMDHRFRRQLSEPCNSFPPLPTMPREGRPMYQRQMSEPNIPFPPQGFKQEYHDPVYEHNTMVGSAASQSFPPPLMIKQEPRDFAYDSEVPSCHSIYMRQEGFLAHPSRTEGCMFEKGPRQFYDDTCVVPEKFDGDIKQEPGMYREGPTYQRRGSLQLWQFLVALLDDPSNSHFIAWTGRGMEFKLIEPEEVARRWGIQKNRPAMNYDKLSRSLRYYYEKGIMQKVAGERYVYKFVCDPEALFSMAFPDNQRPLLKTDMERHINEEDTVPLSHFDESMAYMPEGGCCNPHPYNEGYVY

Q: Which binding signal (ETV2) does the source give for TGTAAC here?
A: The binding signal was 1.21 fold enrichment (6-mer frequency, TF over GST control).

Q: And the binding signal (ELF3)?
A: Its binding signal is 1.22 fold enrichment (6-mer frequency, TF over GST control).

Q: What about the binding signal (ETV1) of the same sequence?
A: The binding signal was 1.28 fold enrichment (6-mer frequency, TF over GST control).

Q: And the binding signal (ERF)?
A: Its binding signal is 1.23 fold enrichment (6-mer frequency, TF over GST control).

Q: And the binding signal (ETV3L)?
A: The binding signal was 1.15 fold enrichment (6-mer frequency, TF over GST control).

Q: What about the binding signal (ETS2) of the same sequence?
A: Its binding signal is 1.32 fold enrichment (6-mer frequency, TF over GST control).

Q: And the binding signal (SPDEF)?
A: The binding signal was 1.23 fold enrichment (6-mer frequency, TF over GST control).

Q: And the binding signal (ETV7)?
A: The binding signal was 1.18 fold enrichment (6-mer frequency, TF over GST control).

Q: What about the binding signal (ETV3) of the same sequence?
A: Its binding signal is 1.24 fold enrichment (6-mer frequency, TF over GST control).

Q: And the binding signal (ETV6)?
A: Its binding signal is 1.2 fold enrichment (6-mer frequency, TF over GST control).
